# Source: PubChem BioAssay AID1309 (The Scripps Research Institute Molecular Screening Center, 2008)
# The campaign covered roughly 1,200 compounds. About 130 (11%) were called active. Not all results are given here. Unmarked numbers belong to inactive results. Rule as the data show it: active = activation above about 120%; inactive = the rest.
# Assay: activation of NF-kB-driven transcription – cell-based, counter-screen for STAT3 activator project (AID 1309);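 also: reporter induced by TNF-alpha stimulation; 100% = median of stimulated DMSO wells and 0% = no signal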
# Settings: human cells, NF-kappaB reporter activation; at 5.7 µM; stronger effect = higher value
row,Structure (SMILES),activation (% of control)
1,CCOc1ccc(C2c3[nH]c4ccccc4c3CCN2Cc2cn(CC)nc2C)cc1 (stereo not given),111%
2,CCOC(=O)C1CCN(c2ncnc3c2oc2ccc(Br)cc23)CC1,102%
3,COc1cccc(/C=C(/CC(=O)Nc2ccc(N3CCOCC3)cc2)c2nc3ccccc3s2)c1,114%
4,C=CCCC(=O)Nc1nc(C)c(-c2csc(Nc3ccc(Cl)cc3)n2)s1,107%
5,CSc1nc2sc3c(c2c(=O)[nH]1)CCc1ccccc1-3,108%
6,CCCS(=O)(=O)Nc1c(C(=O)O)[nH]c2ccccc12,103%
7,O=C(C1CCN(S(=O)(=O)Cc2ccccc2)CC1)N1CCCc2ccccc21,108%
8,Cc1ccc(/C=N/NC(=O)COc2ccccc2-c2ccccc2)cc1,155% (active)
9,CCOC(=O)CN(C)Cc1c[nH]c2ccccc12,105%
10,Cc1ccc(NC(=O)c2cc([N+](=O)[O-])ccc2Cl)c(O)c1,107%
11,c1ccc(-c2cn3c(n2)CCc2ccc4cccnc4c2-3)cc1,106%
12,NC(=O)CSc1c[nH]c2ccccc12,102%
13,COc1cc(OC)cc(C(=O)N[C@H](C(=O)Nc2nc3ccccc3[nH]2)C(C)C)c1,138% (active)
14,O=C1CCCN1CCCNc1ncnc2c1[nH]c1ccccc12,100%
15,CC(C)CNC(=O)COC(=O)/C=C/c1ccccc1[N+](=O)[O-],97.8%
16,CSc1nc(N(C)NC(=O)c2cccc(C)c2)c2ccccc2n1,159% (active)
17,Fc1ccc2nc(-c3ccccc3)nc(SCc3nnc(-c4ccccc4)o3)c2c1,106%
18,C/C(=N\NC(=O)CNc1cccc2ccccc12)c1ccc(Br)s1,103%
19,COc1ccccc1N1CCN(C(=O)c2cc3c(-c4ccc(Cl)cc4)nn(C)c3s2)CC1,101%
20,C=CCn1c(-c2ccccc2OCC)n[nH]c1=S,115%
21,C/C(=N\c1nc2ccccc2n1C)c1cc(Cl)ccc1O,99.6%
22,COc1ccccc1-c1nnc(NC(=O)c2ccc3ncsc3c2)o1,127% (active)
23,OC(COc1ccc2ccccc2c1)CN1CCOCC1 (stereo not given),107%
24,CCOC(=O)c1c(-c2cccc(C)c2)csc1NC(=O)c1c(-c2ccccc2)noc1C,71.3%
25,CCNCc1cc2cc(C)ccc2[nH]c1=O,101%

row,Structure (SMILES),activation (% of control)
1,CCSc1nnc(-c2cc3c(s2)-c2ccccc2CC3)o1,118%
2,COc1ccccc1C1C2=C(COC2=O)Nc2cc3c(cc21)OCO3 (stereo not given),166% (active)
3,COc1ccc([N+](=O)[O-])cc1C1NN=C(c2cccc3ccccc23)S1 (stereo not given),114%
4,Cc1csc2ncc(C(=O)N(Cc3ccccc3)c3ccccn3)c(=O)n12,103%
5,CCn1c(SCC(=O)N/N=C/C=C/c2ccccc2[N+](=O)[O-])nnc1-c1ccccc1,101%
6,COC(=O)c1[nH]c2ccccc2c1NC(=O)CN1CCCc2ccccc21,106%
7,N#Cc1c(C(F)(F)F)cc(-c2ccc(Cl)cc2)nc1SCC(=O)O,107%
8,CN1CCN(c2ccc([N+](=O)[O-])c(Sc3nc4ccccc4[nH]3)c2)CC1,102%
9,COc1ccccc1-c1nnc(SCC(=O)N2CC(C)CC(C)C2)o1 (stereo not given),101%
10,Cc1cccc(C(=O)N2CCc3c([nH]c4ccccc34)C2CC(C)C)n1 (stereo not given),110%
11,COc1nc(N=C(N)N)nc2c(C)cccc12,109%
12,COC(=O)c1[nH]c2ccccc2c1NS(=O)(=O)c1ccc(OC)cc1OC,104%
13,N#Cc1ccccc1NC(=O)COc1c(Br)cc(Br)c2cccnc12,107%
14,COc1ccc(/C=N/Nc2ncnc3sc4c(c23)CCCC4)cc1O,110%
15,COCCCNc1nc2c(-c3cccc(C(F)(F)F)c3)nnn2c2ccccc12,109%
16,Cc1ccc(Nc2nc(-c3sc(NC(=O)c4ccccc4)nc3C)cs2)cc1,102%
17,CN1C(=O)/C(=C\c2cc(Br)cs2)c2ccccc21,120%
18,CSCCC(NC(=O)c1ccco1)C(=O)OCC(=O)Nc1ncc(Cl)c(C)c1Cl (stereo not given),97.1%
19,Cc1nc(N=C(N)N)nc2c(C)cccc12,110%
20,COc1ccc(C)cc1NC(=O)c1[nH]c(C)c(C(C)=O)c1C,99.2%
21,Cc1ccc(OCc2nnc(SC3CCc4ccccc4C3=O)n2C)cc1 (stereo not given),111%
22,Cn1cccc1C(=O)Nc1nccs1,111%
23,O=C(NCc1ccco1)c1cccn2c(=O)c3c4c(sc3nc12)CCCC4,106%
24,COc1ccc(C2c3[nH]c4ccccc4c3CCN2CCCn2cccn2)cc1C (stereo not given),102%
25,Cc1ccc(-c2cc(C(=O)Nc3nn[nH]n3)c3ccccc3n2)c(C)c1,99.3%

row,Structure (SMILES),activation (% of control)
1,CCCCC(=O)Nc1nc(C)c(-c2csc(Nc3ccc(Cl)cc3)n2)s1,101%
2,COc1ccc(-c2c3c(=O)n(C)c(=O)n(C)c3cn2-c2cccc(OC)c2)cc1,103%
3,Oc1cccc(C2c3[nH]c4ccccc4c3CCN2Cc2cnn(-c3ccccc3)c2)c1 (stereo not given),105%
4,Cc1cccc(C(=O)Nc2nnc(Cc3c[nH]c4ccccc34)s2)c1,101%
5,CCOC(=O)N1CCN(CC(=O)Nc2cc(C)nn2-c2nc3ccccc3s2)CC1,106%
6,Cc1ccc(S(=O)(=O)Nc2nc3ccccc3nc2N2CCc3ccccc3C2)cc1,107%
7,CC(=O)Nc1ccc(NC(=O)COc2ccccc2C(=O)Nc2cccc(Cl)c2Cl)cc1,102%
8,COc1ccc(NC(=O)ON=C2c3ccccc3-c3ccccc32)cc1,108%
9,O=C(O)CS/C(=C\c1ccc(F)cc1)c1nc2ccccc2s1,116%
10,Cc1cccc(N(CC(=O)N=Nc2c(O)[nH]c3ccccc23)S(C)(=O)=O)c1C,103%
11,Cc1nc2ccccc2cc1O,98%
12,COC(=O)c1[nH]c2cccc(C)c2c1NC(=O)CN1CCCc2ccccc21,96.7%
13,Cn1nc(-c2ccc(Cl)cc2)c2cc(C(=O)NCc3ccco3)sc21,104%
14,COc1cccc(NC(=S)C(C#N)=C2N(C)c3ccccc3N2C)c1,94.8%
15,Oc1cccc2ccc(/C=C/c3ccc(Br)s3)nc12,122% (active)
16,O=c1[nH]c(CSc2ncc(-c3ccc(F)cc3)n2Cc2ccco2)nc2ccccc12,107%
17,O=[N+]([O-])c1ccc(N2CCN(S(=O)(=O)c3ccc4ccccc4c3)CC2)cc1NCc1ccco1,105%
18,Oc1c(C=Nc2cccc3nsnc23)ccc2ccccc12,96.6%
19,Cc1ccc(N=Nc2c(C)[nH]n(-c3ccccc3)c2=O)cc1,106%
20,O=C(Cc1c[nH]c2ccccc12)OCCOC(=O)Cc1c[nH]c2ccccc12,99.2%
21,O=C(O)CSCc1nc2ccccc2s1,112%
22,COc1ccc(Cl)cc1NC(=O)c1oc(C)nc1C,108%
23,O=C(Nc1cc(C(F)(F)F)ccc1Cl)c1cc(C2CC2)on1,100%
24,COc1cc(NS(=O)(=O)c2ccc(N/C=C(\C=O)c3nc4cc(Cl)ccc4o3)cc2)nc(OC)n1,104%
25,Cc1ccc(C2=NN(C)c3nc4ccccc4n3C2)cc1,112%
